Laboratory results as given in PubChem BioAssay (EPA / NIEHS).
Values joined by “and” are separate entries in the source; they are usually repeats but may differ in a detail not shown here. Equal values may be shown once. Records with an inconclusive call do not appear. More than one record can exist for a structure, and the calls need not agree. Active and inactive are the calls of the source. The calls were made as follows, unless noted: active = hit-call score of the fitted dose curve at least 0.9, where 1 is the maximum; inactive = score below 0.9.

What was measured:
[1] = read-out: Monokine induced gamma interferon (MIG), CXCL9 (gene 4283); experiment: BSK_3C_MIG: BioMAP Diversity Plus: 3C Assay for Monokine induced gamma interferon (MIG) Biomarker Activity (AID 2283021); conditions: primary human endothelial cells (HUVEC); actives raise or lower the signal;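 as to AC50: MIG protein level measured by immunoassay in the treated endothelial cultures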
Procedure, shortened: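 After 24 h of treatment, human umbilical vein endothelial cultures (3C system) had their MIG biomarker level determined by ELISA, with DMSO serving as negative control.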

[2] = target: human Vitamin D Receptor (VDR), VDR (gene 7421) (UniProt P11473); experiment: ATG_VDR_TRANS: Attagene TRANS-FACTORIAL HepG2 Assay for human Vitamin D Receptor (VDR) (AID 2283022; active = hit-call score of the fitted dose curve at least 0.9, where 1 is the maximum)
human Vitamin D Receptor (VDR), VDR (gene 7421), sequence (P11473 whole entry, looked up, the tested form may be a part): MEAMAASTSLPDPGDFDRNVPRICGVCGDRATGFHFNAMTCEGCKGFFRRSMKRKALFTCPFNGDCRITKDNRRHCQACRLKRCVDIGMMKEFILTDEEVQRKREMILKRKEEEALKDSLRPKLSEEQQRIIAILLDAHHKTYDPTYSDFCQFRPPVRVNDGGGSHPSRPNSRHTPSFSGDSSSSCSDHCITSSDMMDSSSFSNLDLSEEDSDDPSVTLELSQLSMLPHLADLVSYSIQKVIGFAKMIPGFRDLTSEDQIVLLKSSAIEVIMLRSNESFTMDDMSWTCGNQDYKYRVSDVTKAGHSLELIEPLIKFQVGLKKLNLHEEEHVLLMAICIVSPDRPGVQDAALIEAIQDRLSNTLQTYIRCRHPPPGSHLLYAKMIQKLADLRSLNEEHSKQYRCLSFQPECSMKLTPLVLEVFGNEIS
Procedure, shortened: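 HepG2 cells were transiently transfected with multiple GAL4-UAS reporter units, so signal reflects exogenous chimeric receptor-Gal4 activity. After 24 h compound exposure, reporter mRNA was measured by RT-PCR, fluorescent labelling and capillary electrophoresis, fitted for gain of signal versus DMSO.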

[3] = BSK_3C_SRB: Viability Assessment in the BioMAP Diversity Plus: 3C Assay (AID 2283023); conditions: primary human endothelial cells (HUVEC);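 also: fitted both ways against DMSO so a hit may be signal rise or drop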
Procedure, shortened: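 Primary human umbilical vein endothelial cells in the 3C system were read 24 h after compound dosing. Total protein was stained with 0.1% sulforhodamine B after 10% TCA fixation and read at 560 nm, with bidirectional fitting against DMSO as baseline.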

[4] = read-out: Matrix Metallopeptidase 1 (MMP1), MMP1 (gene 4312); experiment: BSK_BE3C_MMP1: BioMAP Diversity Plus: BE3C Assay for Matrix Metallopeptidase 1 (MMP1) Biomarker Activity (AID 2283024); conditions: primary human bronchial epithelial cells; actives raise or lower the signal
Procedure, shortened: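 Dose cells, wait 24 h, run MMP1 ELISA; cells are human bronchial epithelial primaries. Both increases and decreases relative to DMSO counted.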

[5] = BSK_3C_Vis: BioMAP Diversity Plus: 3C Assay for Morphology Visualization (AID 2283025); conditions: primary human endothelial cells (HUVEC);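 also: fitted both ways so gain or loss versus DMSO counts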;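 as to AC50: light microscopy image of cell morphology used as background control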
Procedure, shortened: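 Endothelial cells from human umbilical vein were treated with test chemicals for 24 h and inspected by light microscopy for changes in cell conformation.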

[6] = read-out: Pselectin, SELP (gene 6403); experiment: BSK_4H_Pselectin: BioMAP Diversity Plus: 4H Assay for Pselectin Biomarker Activity (AID 2283026); conditions: primary human endothelial cells (HUVEC); actives raise or lower the signal
Procedure, shortened: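 Human vascular endothelium from umbilical vein; P-selectin measured by ELISA at 24 h post-dose, with cytotoxicity checked by sulforhodamine B total-protein staining in parallel cultures (0.1% SRB after 10% TCA fixation, read at 560 nm).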

[7] = BSK_4H_SRB: Viability Assessment in the BioMAP Diversity Plus: 4H Assay (AID 2283027); conditions: primary human endothelial cells (HUVEC);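 also: cells exposed to compound for 24 h before staining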;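 as to AC50: curves fitted both ways versus DMSO so AC50 may be loss or gain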
Procedure, shortened: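 Human umbilical vein endothelial cells were dosed with chemical and, after 24 h, fixed with 10% TCA, stained with 0.1% sulforhodamine B, and read at 560 nm to give total protein as a cytotoxicity measure. Bidirectional fitting relative to DMSO control.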

[8] = BSK_BE3C_SRB: Viability Assessment in the BioMAP Diversity Plus: BE3C Assay (AID 2283028); conditions: primary human bronchial epithelial cells;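 as to AC50: fitted both ways so AC50 may mark signal gain or loss versus DMSO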
Procedure, shortened: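 Human primary bronchial epithelial cells were exposed to test chemicals for 24 h. Total protein in parallel cultures was then measured by staining with 0.1% sulforhodamine B after 10% TCA fixation, with absorbance read at 560 nm. Activity was fitted bidirectionally against DMSO.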

[9] = read-out: Thrombomodulin, THBD (gene 7056); experiment: BSK_3C_Thrombomodulin: BioMAP Diversity Plus: 3C Assay for Thrombomodulin Biomarker Activity (AID 2283029); conditions: primary human endothelial cells (HUVEC); actives raise or lower the signal
Procedure, shortened: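 Thrombomodulin ELISA, human primary HUVEC, 24 h post-dose; data fitted in both directions relative to DMSO.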

[10] = read-out: Interleukin-8 (IL8), CXCL8 (gene 3576); experiment: BSK_3C_IL8: BioMAP Diversity Plus: 3C Assay for Interleukin-8 (IL8) Biomarker Activity (AID 2283020); conditions: primary human endothelial cells (HUVEC); actives raise or lower the signal
Procedure, shortened: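 Human vascular endothelial cells (umbilical vein) in the 3C system; IL-8 level detected by ELISA at 24 h post-dose, with DMSO as baseline.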

Measured: AC50

c1ccc2[nH]c(-c3cscn3)nc2c1
not listed: [10]
inactive: all other assays above

C#CCOC(=O)[C@@H](C)Oc1ccc(Oc2ncc(Cl)cc2F)cc1
inactive: all assays above

O=C(O)c1ccccc1
inactive: all assays above

CCCOC(=O)NCCCN(C)C
inactive: all assays above

O=C(c1ccc(O)cc1O)c1ccc(O)cc1O
inactive: all assays above

CC(=O)S[C@@H]1CC2=CC(=O)CC[C@]2(C)[C@H]2CC[C@@]3(C)[C@@H](CC[C@@]34CCC(=O)O4)[C@H]12
active: [10] 18.9 µM | [3] 25.7 µM | [7] 32 µM
not listed: [6]
inactive: all other assays above

CCCCCOC(=O)COc1cc(N2C(=O)C3=C(CCCC3)C2=O)c(F)cc1Cl
not listed: [10]
inactive: all other assays above

COC(=O)CSc1cc(N=c2sc(=O)n3n2CCCC3)c(F)cc1Cl
active: [9] 1.21 µM
not listed: [2]
inactive: all other assays above

S=C(S)NCCNC(=S)S.[Mn+2].[S-]C([S-])=NCCN=C([S-])[S-].[Zn+2]
active: [4] 1.34 µM
inactive: [10] | [1] | [2] | [3] | [4] | [5] | [6] | [7] | [8] | [9]

COC(=O)c1ccc(CNS(C)(=O)=O)cc1S(=O)(=O)NC(=O)Nc1nc(OC)cc(OC)n1
not listed: [10]
inactive: all other assays above

CCCCOC(=O)C(C)Oc1ccc(Oc2ccc(C(F)(F)F)cn2)cc1 (stereo not drawn)
not listed: [10]
inactive: all other assays above

CCOC(=O)[C@H](C)Oc1ccc(Oc2nc3ccc(Cl)cc3o2)cc1
not listed: [10]
inactive: all other assays above

CC(=O)[C@H]1CC[C@H]2[C@@H]3CCC4=CC(=O)CC[C@]4(C)[C@H]3CC[C@]12C
active: [10] 20 µM | [3] 6.1 µM | [4] 7.49 µM | [5] 9.8 µM | [6] 31.9 µM
inactive: all other assays above

COC(=O)c1c(Cl)nn(C)c1S(=O)(=O)NC(=O)Nc1nc(OC)cc(OC)n1
inactive: all assays above

N#CSCSc1nc2ccccc2s1
inactive: [2] | [8] | [9]
active: [10] 8.35 µM and 14.4 µM | [1] 11 µM and 11.9 µM | [3] 5.31 µM and 5.24 µM | [4] 7.12 µM and 11.3 µM | [5] 4.4 µM and 4.82 µM | [6] 1.24 µM and 5.49 µM | [7] 3.51 µM and 10.6 µM | [8] 5.15 µM | [9] 35.8 µM

C#C[C@]1(O)CC[C@H]2[C@@H]3CCC4=CC(=O)CC[C@@H]4[C@H]3CC[C@@]21CC
active: [4] 3.16 µM
inactive: all other assays above

O=C(c1ccccc1)C1CCCCC1
inactive: all assays above

CCCN(CCC)c1c([N+](=O)[O-])cc(C(F)(F)F)c(N)c1[N+](=O)[O-]
inactive: [4]
active: [10] 32.9 µM | [1] 31.7 µM | [3] 30.6 µM | [5] 16.3 µM | [6] 30.3 µM | [7] 31.5 µM | [8] 16.4 µM | [9] 2.15 µM

CCN(Cc1c(F)cccc1Cl)c1c([N+](=O)[O-])cc(C(F)(F)F)cc1[N+](=O)[O-]
active: [3] 11.8 µM | [5] 13.7 µM | [7] 12.6 µM | [8] 8.78 µM
not listed: [2]
inactive: all other assays above

c1ccc(Nc2ccccc2)cc1
inactive: all assays above

Oc1ccc(C(c2ccc(O)cc2)C(Cl)(Cl)Cl)cc1
inactive: [2]
active: [10] 15.5 µM | [1] 30.7 µM | [3] 16.4 µM | [4] 33.1 µM | [5] 29.4 µM | [6] 20 µM | [7] 19.3 µM | [8] 30.2 µM | [9] 6.1 µM

C[C@]12C[C@H](O)[C@H]3[C@@H](CCC4=CC(=O)CC[C@@]43C)[C@@H]1CC[C@@H]2C(=O)CO
not listed: [2]
inactive: all other assays above

C=CCOC(Cn1ccnc1)c1ccc(Cl)cc1Cl (stereo not drawn)
active: [5] 9.8 µM
not listed: [10]
inactive: all other assays above

CCCN(CCC)C(=O)SCC
not listed: [10]
inactive: all other assays above

CCC(C)OC(=O)N1CCCCC1CCO (stereo not drawn)
not listed: [2]
inactive: all other assays above

C[C@]12CC[C@@H]3c4ccc(O)cc4C[C@@H](CCCCCCCCCS(=O)CCCC(F)(F)C(F)(F)F)[C@H]3[C@@H]1CC[C@@H]2O (stereo partly drawn)
active: [3] 3.51 µM | [4] 0.907 µM
inactive: all other assays above

N[C@@H](Cc1cc(I)c(Oc2ccc(O)c(I)c2)c(I)c1)C(=O)O
active: [4] 3.8 µM
not listed: [10]
inactive: all other assays above

CCOC(=O)NCCOc1ccc(Oc2ccccc2)cc1
active: [3] 20 µM | [5] 39 µM
not listed: [10]
inactive: all other assays above

CC(C)(C)[C@@H](O)[C@@H](Cc1ccc(Cl)cc1)n1cncn1
active: [5] 39 µM
not listed: [2]
inactive: all other assays above

CSC(=O)c1cccc2nnsc12
not listed: [10]
inactive: all other assays above

COC(=O)c1ccccc1C(=O)O
not listed: [2] | [10]
inactive: all other assays above

CCSC(=O)N(CC(C)C)CC(C)C
not listed: [2] | [10]
inactive: all other assays above

CCCOC(=O)c1ccc(C(=O)OCCC)nc1
not listed: [2] | [10]
inactive: all other assays above

S=C([S-])NCCNC(=S)[S-].[Mn+2]
active: [5] 39 µM | [6] 27.8 µM
not listed: [2] | [10]
inactive: all other assays above

CCCCC(CC)COC(=O)c1ccccc1C(=O)O (stereo not drawn)
not listed: [2] | [10]
inactive: all other assays above

CC(C)CCCCCCc1ccc(O)cc1
inactive: [2]
active: [1] 8.53 µM | [3] 9.24 µM | [4] 32 µM | [5] 5.31 µM | [6] 9.15 µM | [7] 6.94 µM | [8] 36 µM | [9] 20 µM

CC(C)(c1ccc(O)cc1)c1ccc(O)cc1
inactive: [1] | [3] | [4] | [5] | [6] | [7] | [8] | [9]
active: [3] 14.2 µM | [5] 39.6 µM and 20 µM | [8] 24 µM

COC(=O)c1cccc(C)c1S(=O)(=O)NC(=O)Nc1nc(OCC(F)(F)F)nc(N(C)C)n1
not listed: [2] | [10]
inactive: all other assays above

CC1(C)C(C=C(Cl)Cl)C1C(=O)OCc1cccc(Oc2ccccc2)c1 (stereo not drawn)
active: [3] 6.15 µM | [5] 20 µM
not listed: [10]
inactive: all other assays above
